Screens deposited in PubChem by National Center for Advancing Translational Sciences (NCATS).
HCV inhibitor: blocks hepatitis C virus; Huh7.5.1 HCVcc-Cre infection, luciferase reporter, 44 h; Potency, µM (doses to about 41.8 µM), for inactives: at the top dose activity change, negative = inhibition, hits mostly inhibitors; actives 3.4% (n = 340,000); AID 651820; also: potency is read from the fitted curve at half-maximal effect
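Cells seeded at 1,000/well and cultured 4 h, then compounds added followed by HCVcc-Cre virus (~0.5 moi). After 44 h further culture, luciferase substrate was added, plates held 15 min at room temperature, and luminescence read for 15 sec.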
Pf growth 48h: P. falciparum growth inhibition at 48 hours (one generation); P. falciparum luciferase growth in erythrocytes, 48 h; Potency, µM (series often up to 28.7 µM), for inactives: top-dose activity change, negative = inhibition, most hits filed as inhibitors; actives 5.9% (n = 310,000); AID 504832; also: potency is read from the fitted curve at half-maximal effect
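In quantitative HTS format, infected erythrocytes bearing luciferase-reporter parasites were treated for a single generation at 37 C. Luminescence after adding detection reagent served as the growth measure.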
HCMV antiviral: human cytomegalovirus inhibition; HFF cells, HCMV-luciferase reporter, 72 h; stronger effect = lower value; activity change, negative = inhibition, % at 57.5 µM; actives 4.5% (n = 410,000); in the data active = activity change below about -60%; inconclusive = no clear call, values can overlap the other calls; inactive = above about -39%
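Cell-based, HFFs, 1000 cells/well, 16 h 37C; cpds in DMSO + HCMV-luc, MOI 1 PFU/cell; 72 h 37C; OneGlo luminescence after 5 min RT; norm. to buffer vs Salinomycin 10uM.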
Pf growth 96h: P. falciparum growth inhibition at 96 hours. P. falciparum luciferase reporter growth, 96 h. Potency, µM (doses to about 28.7 µM), without a hit: at the top dose activity change, negative = inhibition, usual class: inhibitors. actives 6.9% (n = 320,000). AID 504834; also: potency is read from the fitted curve at half-maximal effect
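Delayed-death screen, second-generation endpoint: infected erythrocytes, 2% hematocrit, 0.05% parasitemia final; 96 hours at 37 C, 5% CO2; luciferase detection reagent; luminescence decrease equals reduced growth.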
An asterisk follows results filed as active; ? = inconclusive; . = no result given; ! = not confirmed by another sample. Only some compounds are listed: those with a hit (about 13% of all), similar ones and a draw of the others. Unless noted, calls follow the shape of the dose curve; as a rule, active = well fitted inhibition curve with a large enough effect; inconclusive = small, poorly fitted or top-dose-only effect, or another doubt; inactive = no such curve, though single readings can be large or run the other way. % is scaled to controls: 0 for no effect and ±100 for the full control effect.

SMILES | HCV inhibitor | Pf growth 48h | HCMV antiviral | Pf growth 96h
COc1ccc(CCc2nnc(CCC(=O)N(C)Cc3ccnc4ccccc34)o2)cc1 | ? | -19.4% | -64.4* | ?
COc1ccc(OC)c(-c2cc(-c3cccnc3)nc(N)c2C#N)c1 | ? | ? | 110.2 | 9.28µM*
CCC1CN(C(=O)N2CCC(C(=O)NCCc3ccc(C)cc3)CC2)c2ccccc2O1 (stereo unspecified) | . | . | 30.1 | .
Cc1cccc(NC(=O)CCN2CCOCC2)c1 | -0.7% | 10.2% | 76.6 | .
CCc1ccc(CNc2ccc3c(c2)ncn3C(C)(C)C)cc1 | -29.2% | -15.4% | -64.4*! | -27.2%
COc1cccc(C(=O)Nc2ccc(C(=O)OCc3cc(=O)n4nc(C5CC5)sc4n3)cc2)c1 | . | . | 43.2 | .
CCOC(=O)N1CCN(C(=O)CN(C2CCCCC2)S(=O)(=O)c2c(C)cc(C)cc2C)CC1 | -13.4% | . | -9.8 | 10.4µM*
O=C(CN1CCN(S(=O)(=O)c2cccc(Cl)c2)CC1)NCC1(N2CCOCC2)CCCCC1 | -13.9% | 10.4µM* | -11.2 | ?
Cn1c(COc2cccc3cccnc23)nnc1SCC(=O)O | 3.9% | 48.0% | -1.4 | 10.4µM*
O=C(CNC(=O)c1ccco1)Nc1ccc(N2CCCCCC2)cc1 | -3.2% | 12.3% | 3.1 | 56.9%
CN(Cc1ccccc1)C1=CC(=[N+]2CCCC2)CC(C)(C)C1 | ? | 0.928µM* | -99.2* | 0.586µM*
COc1ccc(CCNC(=O)c2cc(=O)c3cc(C)c(C)cc3o2)cc1OC | . | . | -9.7 | .
S=C(NCc1ccco1)N1CCN(Cc2ccc(Cl)cc2Cl)CC1 | ? | ? | -26.2 | 10.4µM*
COc1ccc(-c2[nH]ncc2C(=O)NCc2cccc(F)c2)cc1 | . | . | 1.6 | .
CCN(CC)C(=O)CSc1nc2cc(OC)c(OC)cc2c(=O)n1Cc1ccc(Cl)cc1 | ? | 11.7µM* | -77.8* | ?
CC(=O)c1cn(CC(=O)NCCc2c[nH]c3ccccc23)c2ccccc12 | 10µM* | 11.1% | -37.5 | -25.7%
CCCC1=Nc2cc(C(=O)NCCN3CCOCC3)ccc2Sc2ccccc21 | ? | -29.5% | -32.0 | ?
CCOc1ccc(NC(=O)N2CCN(c3ccc(Cl)c(Cl)c3)CC2)cc1 | . | . | -35.9 | .
Cc1c(NC(=O)c2nc3ccccc3nc2N2CCCCC2)cccc1[N+](=O)[O-] | . | . | -9.0 | .
Cc1ccc2nc(-c3ccncc3)cc(C(=O)NCCc3ccc(F)cc3)c2c1 | ? | -9.9% | ? | ?
O=C(Cc1ccccc1)Nc1scc(-c2ccccc2)c1C(=O)N1CCOCC1 | -25.4% | . | . | ?
O=C(OCC1OC2C(Oc3nc(=O)ccn32)C1O)c1ccccc1 (stereo unspecified) | 5.8% | 9.8% | 6.7 | 20.4%
Cc1ccc(C)c(N2CCN(C(=O)c3cc(S(=O)(=O)N4CCC(C)CC4)cn3C)CC2)c1 | . | . | 9.9 | .
COc1cccc(C(c2c(NC(=O)c3ccccc3)sc(C)c2C)N2CCN(C)CC2)c1 (stereo unspecified) | 3.6% | 11.7µM* | -35.8 | ?
Cc1ccccc1C(=O)Oc1cc(-c2ccc3c(c2)OCO3)cc(=O)c2c(C)oc(C)c12 | . | . | 15.4 | .
SMILES | HCV inhibitor | Pf growth 48h | HCMV antiviral | Pf growth 96h
Cc1cc(F)ccc1NC(=O)C1CCCN(S(=O)(=O)c2ccc3c(c2)CCCC(=O)N3)C1 (stereo unspecified) | . | . | -0.6 | .
CCN1CCN(CCC(=O)Nc2ccccc2)CC1 | 16.1% | 69.6% | 54.1 | 13.1µM*
Cn1c(=O)oc2cc(S(=O)(=O)Nc3cccc(F)c3)ccc21 | 15.3% | 6.3% | -6.5 | 24.6%
Oc1ccc(CCNc2c3ccccc3nc3ccccc23)cc1O | -28.0% | 13.1µM* | -100.0* | 3.29µM*
COc1ccc(-c2noc(CCC(=O)Nc3cccnc3)n2)cc1 | ? | 0.7% | -15.7 | -1.7%
O=C(CSc1nc(-c2ccc(F)cc2)[nH]c1-c1ccccc1)Nc1ccccc1 | . | . | -21.0 | .
CC(C)C(=O)N1CCN(CCN=Cc2c(O)n(C)c(=O)n(C)c2=O)CC1 | 7.0% | ? | 35.6 | 13.1µM*
CC1CCN(c2nc3c(c(=O)n(C)c(=O)n3C)n2CCSc2nc3ccccc3s2)CC1 | 11.2µM* | . | -34.2 | ?
Cc1cccc(NC(=O)Cn2cc(C(=O)c3ccco3)c3ccccc32)c1C | . | . | -87.5* | .
Cc1ccc(Cl)cc1N(C)C(=O)c1noc2c1CCCCC2 | . | . | -64.3* | .
CCOC(=O)c1c(C)nc2sc(C(N)=O)c(N)c2c1-c1ccccc1 | -21.2% | . | -62.0* | ?
CC(C)c1cccc(C(C)C)c1NC1=NS(=O)(=O)c2ccccc21 | . | . | -2.6 | .
Cc1nc2ncnn2c(C)c1CCC(=O)NCc1ccc(Cl)cc1 | . | . | 15.7 | .
O=C(NCc1ccccc1)C1C(c2ccc3c(c2)OCO3)=Nc2ccccc2N1C(=O)c1cccc2ccccc12 (stereo unspecified) | . | . | 18.6 | .
COc1ccc(C)cc1N(C)C(=O)c1c2c(nc3ccccc13)C(=O)N(C1CCCCC1)C2 | . | . | -25.0 | .
COc1ccc(NC(=O)C2CCN(C(=O)c3sc4nc[nH]c(=O)c4c3C)CC2)c(OC)c1 | . | . | 36.0 | .
Cc1ccc(-n2nc3ccc(NC(=O)c4cc5ccccc5o4)cc3n2)cc1 | . | . | 44.9 | .
COc1cccc(N2CCN(C(=O)C3CCCN(S(=O)(=O)c4ccc5c(c4)oc(=O)n5C)C3)CC2)c1 (stereo unspecified) | 12.6µM* | ? | -79.0*! | 1.4%
Cn1c(=O)c2sccc2n2c(CCCC(=O)Nc3ccc(Cl)cc3)nnc12 | . | . | -28.9 | .
COc1ccc(CCNC(=O)c2nonc2N)cc1OC | 3.2% | -0.5% | 50.5 | 4.15µM*
COC(=O)c1ccc(C2Nc3c(C)cc(C)cc3C3C=CCC32)cc1 (stereo unspecified) | . | . | -3.7 | .
COc1ccc(-n2ncc3c(NCC(C)C)ncnc32)cc1 | 14.1µM* | 108.5% | 120.5 | 25.5%
CCC(=O)N1CCc2cc(CNC(=O)c3ccccc3C)ccc21 | . | . | 65.0 | .
O=C1/C(=C/c2ccncc2)CCC/C1=C\c1ccncc1 | 6.31µM* | ? | -100.4* | 49.3%
Fc1cccc(Nc2ncnc3c2cnn3-c2ccccc2)c1 | ? | 52.3% | -30.8 | 37.9%
CCC(=O)Nc1ccc(-c2nnc(SCc3ccc(C(=O)Nc4nccs4)cc3)n2CC)cc1 | 11.3% | 7.38µM* | -20.6 | 5.3%
CN(CC(O)CON=C1c2ccccc2-c2ccccc21)S(=O)(=O)c1ccc(Br)cc1 (stereo unspecified) | ? | 6.57µM* | -19.1 | ?
CCCCN(C)C(=S)Nc1ccc2nc(N3CCN(CC)CC3)cc(C)c2c1 | -21.3% | ? | -25.8 | ?
